Assay results: the supplement of paper PMC11732987, “Enantioselective OTUD7B fragment discovery through chemoproteomics screening and high-throughput optimisation” (Communications Chemistry, 2025)

What was measured:
Test in all cases: log2 ratio of Biotin-Ahx-Ub-VS probe labelling (fragment/DMSO); higher = less target engagement (more negative = stronger competition), active = hit call of the paper (q ≤ 0.05, log2 ratio ≤ -1)
Conditions in all cases: compound concentration: 200 uM; treatment time: 3 h
USP19 = target: T1, USP19 (UniProt O94966)
T1 sequence (whole entry): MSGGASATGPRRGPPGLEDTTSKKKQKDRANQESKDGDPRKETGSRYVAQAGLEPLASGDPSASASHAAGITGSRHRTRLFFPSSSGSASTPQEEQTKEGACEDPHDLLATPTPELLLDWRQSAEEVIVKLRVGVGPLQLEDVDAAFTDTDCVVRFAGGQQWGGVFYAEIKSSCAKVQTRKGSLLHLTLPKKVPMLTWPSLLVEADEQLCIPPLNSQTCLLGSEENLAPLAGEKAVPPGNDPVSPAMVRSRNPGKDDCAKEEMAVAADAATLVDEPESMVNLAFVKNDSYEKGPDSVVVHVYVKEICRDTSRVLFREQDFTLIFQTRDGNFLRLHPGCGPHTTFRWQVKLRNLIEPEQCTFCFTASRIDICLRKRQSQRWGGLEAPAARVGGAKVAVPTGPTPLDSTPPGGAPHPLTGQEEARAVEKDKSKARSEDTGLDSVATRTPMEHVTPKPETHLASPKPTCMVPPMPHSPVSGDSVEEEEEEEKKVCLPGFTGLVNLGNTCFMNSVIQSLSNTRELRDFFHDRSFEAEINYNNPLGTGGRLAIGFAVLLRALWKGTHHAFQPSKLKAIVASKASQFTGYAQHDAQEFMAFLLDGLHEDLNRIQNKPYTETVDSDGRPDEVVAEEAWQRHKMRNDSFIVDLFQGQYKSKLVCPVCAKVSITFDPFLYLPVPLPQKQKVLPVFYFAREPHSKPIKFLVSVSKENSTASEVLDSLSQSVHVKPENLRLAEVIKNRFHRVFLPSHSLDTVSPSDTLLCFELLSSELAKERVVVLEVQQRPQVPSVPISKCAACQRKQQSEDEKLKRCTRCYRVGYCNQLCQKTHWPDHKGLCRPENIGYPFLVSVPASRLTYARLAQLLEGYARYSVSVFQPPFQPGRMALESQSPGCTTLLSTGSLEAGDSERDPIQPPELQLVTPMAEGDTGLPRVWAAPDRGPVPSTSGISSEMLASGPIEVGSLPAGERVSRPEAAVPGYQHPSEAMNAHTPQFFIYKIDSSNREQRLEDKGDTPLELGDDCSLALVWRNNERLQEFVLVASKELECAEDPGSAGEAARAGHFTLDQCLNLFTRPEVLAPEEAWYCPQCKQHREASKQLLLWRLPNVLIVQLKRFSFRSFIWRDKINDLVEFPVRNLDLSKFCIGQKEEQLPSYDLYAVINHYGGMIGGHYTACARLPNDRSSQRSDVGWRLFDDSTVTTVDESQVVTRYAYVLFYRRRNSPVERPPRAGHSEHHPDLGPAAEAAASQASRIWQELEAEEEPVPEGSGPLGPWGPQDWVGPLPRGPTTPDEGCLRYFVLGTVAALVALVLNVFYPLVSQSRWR
Summary of the method: (§1)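 HEK293T lysate in Tris/CHAPS/IGEPAL buffer with protease inhibitors (495 µg per sample) was given fragment at 200 µM or vehicle for 3 h, in triplicate. It then received Biotin-Ahx-Ub-VS at 0.5 µM final for 1 h. Labelled DUBs were NeutrAvidin-enriched, digested with LysC and trypsin, and run by diaPASEF LC-MS/MS. Values are average log2 fragment/vehicle ratios by unpaired t-test on global-median-normalised Spectronaut quantities of proteins with ≥2 unique peptides.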

USP24 = USP24 (UniProt Q9UPU5)
Summary of the method: as §1

USP25 = target: T2, USP25 (UniProt Q9UHP3)
T2 sequence (whole entry): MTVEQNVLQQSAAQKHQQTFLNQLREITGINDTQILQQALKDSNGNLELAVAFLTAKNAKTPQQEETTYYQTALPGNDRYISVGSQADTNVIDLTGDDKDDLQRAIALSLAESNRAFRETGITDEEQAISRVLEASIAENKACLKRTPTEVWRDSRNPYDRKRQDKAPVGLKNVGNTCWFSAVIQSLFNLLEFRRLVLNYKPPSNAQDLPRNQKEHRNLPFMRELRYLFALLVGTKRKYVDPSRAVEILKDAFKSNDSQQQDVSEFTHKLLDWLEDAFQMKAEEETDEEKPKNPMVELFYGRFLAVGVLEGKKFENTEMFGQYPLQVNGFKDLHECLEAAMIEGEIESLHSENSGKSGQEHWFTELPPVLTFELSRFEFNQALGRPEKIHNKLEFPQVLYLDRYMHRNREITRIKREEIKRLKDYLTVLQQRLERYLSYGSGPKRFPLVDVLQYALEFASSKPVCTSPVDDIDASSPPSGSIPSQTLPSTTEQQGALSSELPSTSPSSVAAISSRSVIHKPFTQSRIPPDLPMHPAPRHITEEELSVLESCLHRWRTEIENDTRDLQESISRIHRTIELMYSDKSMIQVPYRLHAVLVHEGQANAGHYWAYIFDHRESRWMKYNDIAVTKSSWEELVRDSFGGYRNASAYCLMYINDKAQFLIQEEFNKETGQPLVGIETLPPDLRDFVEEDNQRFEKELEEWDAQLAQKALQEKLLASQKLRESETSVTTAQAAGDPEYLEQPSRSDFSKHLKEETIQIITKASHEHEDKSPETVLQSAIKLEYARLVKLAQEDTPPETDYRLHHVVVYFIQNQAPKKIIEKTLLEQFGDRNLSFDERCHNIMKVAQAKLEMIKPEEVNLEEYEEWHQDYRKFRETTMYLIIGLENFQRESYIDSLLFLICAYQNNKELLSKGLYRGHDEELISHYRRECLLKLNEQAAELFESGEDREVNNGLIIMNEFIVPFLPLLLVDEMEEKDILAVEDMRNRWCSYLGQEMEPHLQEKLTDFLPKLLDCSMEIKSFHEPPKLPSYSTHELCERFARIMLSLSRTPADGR
Summary of the method: as §1

USP28 = target: T3, USP28 (UniProt Q96RU2)
T3 sequence (whole entry): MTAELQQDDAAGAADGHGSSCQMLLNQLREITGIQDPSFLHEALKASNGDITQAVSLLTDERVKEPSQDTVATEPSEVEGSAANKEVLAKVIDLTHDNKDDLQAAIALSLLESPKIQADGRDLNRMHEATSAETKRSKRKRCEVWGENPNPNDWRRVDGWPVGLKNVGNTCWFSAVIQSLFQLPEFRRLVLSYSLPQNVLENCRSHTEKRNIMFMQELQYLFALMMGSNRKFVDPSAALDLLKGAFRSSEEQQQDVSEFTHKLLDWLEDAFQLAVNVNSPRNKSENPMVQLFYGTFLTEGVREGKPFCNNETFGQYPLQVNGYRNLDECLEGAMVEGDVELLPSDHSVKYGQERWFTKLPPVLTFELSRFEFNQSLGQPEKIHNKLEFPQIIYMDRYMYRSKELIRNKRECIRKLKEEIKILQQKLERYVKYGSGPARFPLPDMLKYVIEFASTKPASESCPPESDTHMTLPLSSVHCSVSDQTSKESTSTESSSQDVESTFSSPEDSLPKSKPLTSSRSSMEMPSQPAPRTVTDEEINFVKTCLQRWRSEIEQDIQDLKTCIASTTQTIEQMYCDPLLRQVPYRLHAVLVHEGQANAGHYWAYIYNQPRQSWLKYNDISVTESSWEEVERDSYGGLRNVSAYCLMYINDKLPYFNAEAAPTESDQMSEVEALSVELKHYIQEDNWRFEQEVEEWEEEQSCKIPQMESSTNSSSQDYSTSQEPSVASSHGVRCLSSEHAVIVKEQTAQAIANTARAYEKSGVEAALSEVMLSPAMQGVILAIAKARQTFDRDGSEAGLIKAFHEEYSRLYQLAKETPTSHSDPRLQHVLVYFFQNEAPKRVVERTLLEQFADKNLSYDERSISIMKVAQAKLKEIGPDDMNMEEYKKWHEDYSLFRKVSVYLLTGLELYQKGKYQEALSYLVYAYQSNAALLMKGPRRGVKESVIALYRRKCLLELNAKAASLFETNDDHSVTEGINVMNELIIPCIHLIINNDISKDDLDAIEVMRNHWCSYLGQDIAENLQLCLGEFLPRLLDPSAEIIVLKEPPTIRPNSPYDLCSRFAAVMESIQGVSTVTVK
Summary of the method: as §1

Measured: log2 ratio of Biotin-Ahx-Ub-VS probe labelling

Sequence of USP24 (Q9UPU5 whole entry): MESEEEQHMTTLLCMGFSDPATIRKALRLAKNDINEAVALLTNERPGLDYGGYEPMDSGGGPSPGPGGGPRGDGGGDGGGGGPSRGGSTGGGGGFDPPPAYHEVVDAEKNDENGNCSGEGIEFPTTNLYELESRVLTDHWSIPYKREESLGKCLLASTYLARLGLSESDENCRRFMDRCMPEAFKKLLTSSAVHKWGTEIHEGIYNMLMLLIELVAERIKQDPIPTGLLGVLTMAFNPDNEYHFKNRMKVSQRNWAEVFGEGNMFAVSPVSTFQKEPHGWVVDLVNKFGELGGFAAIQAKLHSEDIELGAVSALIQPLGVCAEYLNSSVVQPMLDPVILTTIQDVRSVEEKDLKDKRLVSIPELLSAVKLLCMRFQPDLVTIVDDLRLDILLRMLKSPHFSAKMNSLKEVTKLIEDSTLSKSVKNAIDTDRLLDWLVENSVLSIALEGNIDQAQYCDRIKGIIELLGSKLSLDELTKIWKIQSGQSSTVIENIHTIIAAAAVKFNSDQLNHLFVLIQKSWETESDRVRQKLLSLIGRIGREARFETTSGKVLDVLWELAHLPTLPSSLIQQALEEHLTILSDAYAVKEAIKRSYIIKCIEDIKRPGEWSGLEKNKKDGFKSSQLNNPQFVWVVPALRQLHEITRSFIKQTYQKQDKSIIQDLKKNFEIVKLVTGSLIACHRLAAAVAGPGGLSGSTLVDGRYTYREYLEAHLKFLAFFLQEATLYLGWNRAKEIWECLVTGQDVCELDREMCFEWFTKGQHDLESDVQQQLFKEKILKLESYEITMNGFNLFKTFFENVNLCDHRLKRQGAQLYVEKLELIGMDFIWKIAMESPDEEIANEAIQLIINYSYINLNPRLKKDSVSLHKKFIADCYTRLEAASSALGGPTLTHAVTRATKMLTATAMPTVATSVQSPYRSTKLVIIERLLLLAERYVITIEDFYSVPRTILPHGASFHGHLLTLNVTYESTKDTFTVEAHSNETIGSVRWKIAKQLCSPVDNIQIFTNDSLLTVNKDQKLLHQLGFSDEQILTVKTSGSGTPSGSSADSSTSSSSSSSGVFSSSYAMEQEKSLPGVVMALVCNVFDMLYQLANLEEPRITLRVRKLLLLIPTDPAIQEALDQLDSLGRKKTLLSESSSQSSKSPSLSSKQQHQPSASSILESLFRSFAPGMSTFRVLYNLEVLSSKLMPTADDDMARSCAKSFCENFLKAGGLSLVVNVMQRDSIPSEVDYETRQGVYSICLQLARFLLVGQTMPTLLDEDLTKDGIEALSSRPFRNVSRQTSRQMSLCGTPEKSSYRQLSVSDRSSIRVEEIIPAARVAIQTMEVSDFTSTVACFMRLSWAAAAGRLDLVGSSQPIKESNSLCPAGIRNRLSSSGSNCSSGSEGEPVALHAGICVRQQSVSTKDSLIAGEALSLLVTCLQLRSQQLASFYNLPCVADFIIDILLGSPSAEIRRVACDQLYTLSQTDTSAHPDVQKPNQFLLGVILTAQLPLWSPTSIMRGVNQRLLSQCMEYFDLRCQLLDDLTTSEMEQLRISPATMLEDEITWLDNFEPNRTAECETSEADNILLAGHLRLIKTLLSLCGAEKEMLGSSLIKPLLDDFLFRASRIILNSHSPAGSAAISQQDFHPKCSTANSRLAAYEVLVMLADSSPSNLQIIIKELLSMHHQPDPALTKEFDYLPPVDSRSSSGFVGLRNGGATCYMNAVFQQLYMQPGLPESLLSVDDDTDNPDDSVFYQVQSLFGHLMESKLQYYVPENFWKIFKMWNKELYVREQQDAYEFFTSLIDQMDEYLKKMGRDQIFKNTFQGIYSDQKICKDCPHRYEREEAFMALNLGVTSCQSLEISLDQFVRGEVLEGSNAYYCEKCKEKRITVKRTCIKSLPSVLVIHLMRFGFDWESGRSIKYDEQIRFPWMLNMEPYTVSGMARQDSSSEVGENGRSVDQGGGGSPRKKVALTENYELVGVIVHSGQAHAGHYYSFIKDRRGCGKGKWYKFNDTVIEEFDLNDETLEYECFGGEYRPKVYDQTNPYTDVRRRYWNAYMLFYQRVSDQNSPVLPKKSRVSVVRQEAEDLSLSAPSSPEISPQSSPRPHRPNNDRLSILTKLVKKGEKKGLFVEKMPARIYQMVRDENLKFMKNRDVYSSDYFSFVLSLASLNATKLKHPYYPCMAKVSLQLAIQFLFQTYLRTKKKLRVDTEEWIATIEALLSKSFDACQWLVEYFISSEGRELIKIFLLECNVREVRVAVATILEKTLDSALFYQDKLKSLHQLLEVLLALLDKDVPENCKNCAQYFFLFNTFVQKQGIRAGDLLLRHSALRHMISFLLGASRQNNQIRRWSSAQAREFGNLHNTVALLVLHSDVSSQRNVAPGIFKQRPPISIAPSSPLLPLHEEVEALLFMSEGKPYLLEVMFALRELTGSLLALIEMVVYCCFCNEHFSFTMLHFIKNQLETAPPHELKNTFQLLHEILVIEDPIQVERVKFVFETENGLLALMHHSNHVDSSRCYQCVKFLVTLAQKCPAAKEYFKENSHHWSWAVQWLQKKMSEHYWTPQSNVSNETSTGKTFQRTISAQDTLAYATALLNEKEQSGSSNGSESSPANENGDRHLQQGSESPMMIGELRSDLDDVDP

O=C(CCl)N1CCC(=C(F)CO)C1
inactive: USP19 -0.052 | USP24 0.183 | USP25 0.0707 | USP28 -0.149
